# Out of some 52,000 compounds screened, about 1,700 (3.3%) were called active. Shown is part of a subset that was picked to be rich in actives. Values without a mark were called inactive. No stated cut-off is given here; in the data, active means survival mostly below about 52% (no sharp cut-off); inactive means mostly above about 56%.
# System: Wild type
# Test: S. aureus survival, RN4220 and DeltatarO strains – OD600, teichoic acid synthesis inhibitors, primary screen (AID 463173)
# Settings: S. aureus RN4220 wild type/DeltatarO growth, OD600, 18 h, active compounds read low, screened at 18.75 µg/mL (by protocol)
row,SMILES,survival
1,Cc1cccc(-c2nc3ccccc3n2Cc2ccccc2)c1,1% (active)
2,CCOCCc1nn2c(=O)cc(COC(=O)c3ccc(NC(=O)C(C)(C)C)cc3)nc2s1,77%
3,O=C(Cn1c(SCc2ccc(F)cc2)nc2cccnc21)Nc1ccccc1F,75%
4,COc1ccc(-c2nc3ccccc3o2)cc1NC(=O)C(C)Oc1ccc(Cl)cc1Cl (stereo not given),8% (active)
5,Cc1ccc(CNC(=O)c2ccc3c(c2)N(Cc2cccc(Cl)c2)C(=O)CS3)cc1,70%
6,CCc1ccccc1N1CC(c2nc3ccccc3n2CCCCOc2ccccc2OC)CC1=O (stereo not given),93%
7,O=S(=O)(Nc1ccc(-c2ccc(N3CCCCC3)nn2)cc1)c1ccc(OC(F)(F)F)cc1,72%
8,O=C(CN(C1CCCCC1)S(=O)(=O)c1ccccc1)N1CCCCC1,101%
9,CCc1ccccc1N1CC(c2nc3ccccc3n2CCCOc2ccc(Cl)cc2)CC1=O (stereo not given),29%
10,COc1ccc(OC)c(CNc2ncc(-c3ccc(Cl)cc3)n2C)c1,34%
11,CC(C)c1ccc2oc(-c3ccc(NC(=O)c4cc5ccccc5o4)cc3)nc2c1,61%
12,Cc1cccc(NC(=O)c2cc(-c3ccc4c(c3)OCCO4)on2)c1,78%
13,COc1cccc(CNC(=O)c2cc3c(s2)-c2ccccc2OC3)c1,65%
14,CSc1nc(Nc2ccc(C)cc2C)cc(-c2ccccc2)n1,50%
15,COc1ccccc1CNC(=O)c1c[nH]c2ccc(S(=O)(=O)Nc3cc(C)cc(C)c3)cc2c1=O,67%
16,COc1ccc(CCNC(=O)CCn2c(=O)c3ccccc3n(Cc3ccccc3)c2=O)cc1OC,97%
17,CN(C)c1ccc(CNC(=O)C2COc3ccccc3C2)cc1 (stereo not given),0% (active)
18,CCOC(=O)CSc1ncnc2c1c(-c1ccccc1)cn2-c1ccc(OC)cc1,75%
19,N#Cc1c(Nc2cccc(F)c2)sc(C(=O)c2ccc(Cl)cc2)c1N,101%
20,Cc1cc(C)c(S(=O)(=O)NCCc2sc3nc(-c4ccc(F)cc4)nn3c2C)c(C)c1,63%
21,CCOC(=O)C1CCN(c2c(C(=O)c3ccc(C)cc3)cnc3ccc(F)cc23)CC1,3% (active)
22,CC(C)(C)n1cnc2cc(NS(=O)(=O)c3ccccc3)ccc21,112%
23,Cc1cn(C)c(CC(=O)NCc2ccc(Cl)cc2)c1C(=O)O,66%
24,NCC1OCCc2ccccc21 (stereo not given),114%

row,SMILES,survival
1,CCC(=O)N1CCc2cc(S(=O)(=O)NCCC(=O)Nc3cc(C)ccc3OC)ccc21,117%
2,O=C(/C=C/c1ccc(Cl)cc1)N1CCC(c2nc3ccccc3o2)CC1,120%
3,COc1ccc(C(=O)N2CCN(C(=O)COc3ccccc3)CC2)cc1OC,79%
4,CN(C)S(=O)(=O)Nc1ccc(-c2cn3ccsc3n2)cc1,14% (active)
5,COc1cccc(C(=O)Nc2ccc(-n3nncc3-c3ccc(Br)cc3)cc2)c1OC,143%
6,Cc1cccc(CNC(=O)CCCN2C(=O)CCn3nc(-c4cn(C)c5ccccc45)cc32)c1,-6% (active)
7,CCCOc1ccc(-c2nc3ccccc3c(=O)o2)cc1,70%
8,COc1ccc(C(=O)NNc2ncnc3c2cnn3-c2ccc(C)cc2C)cc1,-3% (active)
9,Cc1ccc2nc(/C(C#N)=C/c3ccc(-c4ccc(F)cc4F)o3)[nH]c2c1,26%
10,Cc1cccc(OC(C)C(=O)N2CCC(c3nc4ccccc4o3)CC2)c1C (stereo not given),74%
11,CCCn1c2ccccc2c2cnn(CC(=O)NC(C)CC)c(=O)c21 (stereo not given),64%
12,Cc1nc2c(-c3ccccc3)c(C)[nH]n2c(=O)c1Cc1ccc(Br)cc1,-5% (active)
13,Cc1ccc(Cn2c(CCNC(=O)C(C)C)nc3ccccc32)cc1,81%
14,CCCCNC(=O)CCn1c(=O)c2ccccc2n(Cc2cccc(Cl)c2)c1=O,94%
15,Cc1c(C(N)=O)sc2ncn(Cc3ccccc3)c(=O)c12,112%
16,Cn1nnnc1SCCNCc1ccc(OCc2ccc(Cl)cc2)cc1,68%
17,CCOC(=O)c1cnc2ccc(OCC)cc2c1Nc1ccc(OCc2ccccc2Cl)cc1,5% (active)
18,CC(C)(C)c1ccc(OCCCC(=O)N2CCOCC2)cc1,102%
19,CC(=O)Nc1c(C)nn(-c2ccccc2)c1N1CCC(C(=O)NCc2cccc(F)c2)CC1,1% (active)
20,O=S(=O)(c1ccc(-c2csc(=Nc3ccc(OC(F)(F)Cl)cc3)n2CCCO)cc1)N1CCCC1,132%
21,COc1ccc(-c2nc3ccccc3n2Cc2ccc(C(C)C)cc2)cc1,-8% (active)
22,O=C1CCCC2=C1C(c1ccc3c(c1)OCO3)c1c([nH]c(=O)[nH]c1=O)N2 (stereo not given),111%
23,COc1ccc(N2CCN(C(=O)CCn3nc(C)c(S(=O)(=O)N4CCCC4)c3C)CC2)cc1,80%
24,CCN1CCN(CC2CCCCC2)CC1,102%

row,SMILES,survival
1,CN1CCN(CC(=O)Nc2ccc(C(=O)NCC3CCCO3)cc2)CC1 (stereo not given),108%
2,CC1CCCN(c2csc3ccccc3c2=O)C1 (stereo not given),97%
3,COc1cccc(CNC(=O)Cn2c(=O)nc(-c3ccccc3F)c3cc(Cl)ccc32)c1,82%
4,CCCC(=O)N(c1ccc2oc3c(c2c1)CCCC3)S(=O)(=O)c1cc(C)ccc1C,61%
5,Cc1ccc(NC(=O)CC(C)S(=O)(=O)c2ccc3c(c2)NC(=O)CO3)c(Cl)c1 (stereo not given),87%
6,CC1CCc2nc3ncn(Cc4cccc(F)c4)c(=O)c3cc2C1 (stereo not given),66%
7,CCCOc1cccc(C2c3c(-c4ccccc4O)n[nH]c3C(=O)N2Cc2ccco2)c1 (stereo not given),11% (active)
8,COC(=O)c1ccccc1NC(=O)CSc1cc(-c2ccccc2)nc(C)n1,92%
9,O=C(Nc1ccccc1C(F)(F)F)C1CCN(c2nnc(-n3cccc3)s2)CC1,113%
10,O=c1cc(-c2ccccc2)nc(SCc2nc(-c3ccc(C(F)(F)F)cc3)no2)[nH]1,150%
11,Cc1ccc(NC2=C(CC(=O)O)C(c3ccc(F)cc3)N(c3ccc(C)cc3)C2=O)cc1 (stereo not given),74%
12,CC1CCN(S(=O)(=O)c2ccc3nc(N4CCN(c5ccccc5)CC4)ccc3c2)CC1,77%
13,Cc1ccc(Cn2c(CNS(=O)(=O)c3ccc(Cl)s3)nc3cccnc32)cc1,136%
14,Cc1cn2c(=O)cc(COC(=O)c3cccc(NC(=O)c4ccc(C(C)(C)C)cc4)c3)nc2s1,101%
15,CN(C)CCN(Cc1ccco1)C(=O)c1cc2c(s1)-c1ccccc1OC2,70%
16,Cc1cc(OCC(=O)NC(Cc2c[nH]c3ccccc23)C(=O)O)ccc1Cl (stereo not given),69%
17,COc1cc2c(cc1NC(=O)C(C)Oc1ccc(Cl)cc1Cl)oc1ccccc12 (stereo not given),49%
18,COc1cccc(OC)c1C(=O)Nc1cccc(-c2cn3ccsc3n2)c1,72%
19,Cc1cccc(C(=O)Nc2ccc(OCc3cc(=O)n4ccc(C)cc4n3)cc2)c1,55%
20,CCc1nn2c(=O)cc(COC(=O)c3cccs3)nc2s1,89%
21,Cc1cccc(Cn2c(-c3cccs3)nc3ccccc32)c1,-6% (active)
22,CN(C)c1ccc(C2CC(c3c(O)n(C4CCCCC4)c(=O)[nH]c3=O)=Nc3ccccc3S2)cc1 (stereo not given),85%
23,CCCCCSc1nc2sc3c(c2c(=O)n1-c1ccc(OC)cc1)CCN(C(C)=O)C3,-21% (active)
24,COc1ccc(CNC(=O)CN2C(=O)CCn3nc(-c4cn(C)c5ccccc45)cc32)cc1,80%

row,SMILES,survival
1,Cc1noc(C)c1S(=O)(=O)N1CCC(C(=O)N2CCN(c3ccccc3)CC2)CC1,128%
2,COc1ccc(C(=O)NCCn2cc(SCC(=O)Nc3ccccc3)c3ccccc32)cc1OC,65%
3,CCCNC(=O)CSc1c2c(nc3ccc(Cl)cc13)CCCC2,72%
4,COc1ccc2c(Sc3ccc(Cl)cc3)c(C(=O)N3CCCCC3)[nH]c2c1,33%
5,CC(C)OCCCn1c(SCc2ccccc2C#N)nc2c(sc3ccccc32)c1=O,76%
6,COc1cccc(Nc2sc(C(=O)c3ccc(Cl)cc3)c(N)c2C(=O)NCc2ccc(C)cc2)c1,76%
7,CCOC(=O)c1ccccc1NC(=O)CSc1nc2cn(CC)nc2c(=O)n1Cc1ccc(Cl)cc1,67%
8,O=C(COCc1cc(-c2cccs2)on1)N1CCN(c2cccc(Cl)c2)CC1,10% (active)
9,Cc1ccc2nc(-c3ccccn3)c(Nc3ccc(F)cc3)n2c1,16% (active)
10,Cc1ccc(Nc2c(-c3ccccn3)nc3ccc(Br)cn23)cc1,60%
11,CSc1cccc(Nc2cc(C(=O)NC3CCCCC3)c3ccccc3n2)c1,142%
12,CN1C(=O)CC(=O)N(C)c2cc(S(=O)(=O)N(C)Cc3ccccc3)ccc21,24%
13,O=C(NCCc1ccccc1)C(=O)NCC(c1ccco1)S(=O)(=O)c1cccs1 (stereo not given),75%
14,CN(Cc1nc(-c2ccc(Cl)cc2)no1)S(=O)(=O)c1ccccc1,82%
15,O=C(O)CCSc1nnnn1-c1ccccc1,114%
16,COC(=O)c1ccccc1NC(=O)Cn1nc(C(F)(F)F)c2c1CCCC2,-5% (active)
17,COc1ccccc1N1CCN(c2ncnc3c2cnn3-c2cc(Cl)ccc2C)CC1,136%
18,CCCCOc1ccc(C(=O)NCCS(=O)(=O)N2CCN(c3ccc(F)cc3)CC2)cc1,65%
19,Cc1ccc2oc(-c3ccc(Cl)c(NC(=O)c4cc5ccccc5o4)c3)nc2c1,66%
20,Nc1ccc(N2CCN(c3ncc(C(F)(F)F)cc3Cl)CC2)c(C(F)(F)F)c1,-14% (active)
21,COc1cccc(-c2cc(C(F)(F)F)nc(-n3nc(C)c(Br)c3C)n2)c1,80%
22,CCc1ccccc1NC(=O)CN1C(=O)COc2ccc(S(=O)(=O)Nc3ccccc3)cc21,64%
23,COc1ccccc1-c1nc(SCC(=O)c2ccc(Cl)cc2)n[nH]1,131%
